Results published in PMC7862700, “An all-to-all approach to the identification of sequence-specific readers for epigenetic DNA modifications on cytosine”.

Tests used:
Assay in all cases: DAPPL (digital affinity profiling via proximity ligation, sequencing); 10 mM Tris-HCl pH 7.5, 50 mM NaCl, 1 mM DTT, 4% glycerol, room temperature, 30 min; GST-TFs on glutathione beads, 16-mer random dsDNA library, 0.1% formaldehyde crosslink after washing; high values mean tight binding
FLI1 = target: T1, FLI1 (Homo sapiens, UniProt Q01543 1-452); conditions: protein: recombinant; tags: N-terminal GST; dsDNA, one strand shown
T1 sequence: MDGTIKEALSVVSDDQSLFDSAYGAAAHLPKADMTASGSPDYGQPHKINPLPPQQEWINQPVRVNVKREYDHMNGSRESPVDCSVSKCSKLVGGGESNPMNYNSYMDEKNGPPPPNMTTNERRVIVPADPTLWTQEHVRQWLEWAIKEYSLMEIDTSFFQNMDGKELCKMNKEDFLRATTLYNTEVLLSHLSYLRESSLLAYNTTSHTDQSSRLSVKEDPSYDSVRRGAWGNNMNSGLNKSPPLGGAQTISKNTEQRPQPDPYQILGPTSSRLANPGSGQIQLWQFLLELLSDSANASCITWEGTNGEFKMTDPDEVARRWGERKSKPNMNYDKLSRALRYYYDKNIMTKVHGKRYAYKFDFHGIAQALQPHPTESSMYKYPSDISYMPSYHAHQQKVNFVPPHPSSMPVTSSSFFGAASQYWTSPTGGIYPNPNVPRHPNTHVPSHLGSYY
In short: (§1)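 Binding signal is defined as a hexamer's read frequency for one factor over its frequency for the tag-only sample. To obtain reads, GST-fused human transcription factors were expressed in yeast, captured on glutathione beads, barcoded with DNA and pooled with that sample. Pools met 200 nmole of a 16-mer random double-stranded DNA library in Tris/NaCl/DTT/glycerol buffer for 30 min at room temperature before washing, 0.1% formaldehyde crosslinking, proximity ligation (BsaI/T4 ligase, 1 h, 37 °C), PCR and Illumina NextSeq500 sequencing.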

ELK1 = target: T2, ELK1 (Homo sapiens, UniProt P19419 1-428); conditions: protein: recombinant; tags: N-terminal GST; dsDNA, one strand shown
T2 sequence: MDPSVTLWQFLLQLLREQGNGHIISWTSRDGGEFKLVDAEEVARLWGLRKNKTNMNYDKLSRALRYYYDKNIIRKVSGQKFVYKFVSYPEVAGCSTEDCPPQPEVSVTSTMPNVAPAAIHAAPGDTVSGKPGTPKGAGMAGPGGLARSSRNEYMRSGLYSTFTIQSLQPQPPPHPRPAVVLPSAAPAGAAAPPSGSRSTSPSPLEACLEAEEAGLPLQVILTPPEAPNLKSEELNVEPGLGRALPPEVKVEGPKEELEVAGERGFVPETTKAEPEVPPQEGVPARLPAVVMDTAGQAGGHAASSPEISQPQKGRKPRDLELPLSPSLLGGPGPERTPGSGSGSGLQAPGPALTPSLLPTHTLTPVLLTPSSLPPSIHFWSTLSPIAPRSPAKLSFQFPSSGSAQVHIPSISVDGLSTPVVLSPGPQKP
In short: as §1

GABPA = target: T3, GABPA (Homo sapiens, UniProt Q06546 1-454); conditions: protein: recombinant; tags: N-terminal GST; dsDNA, one strand shown
T3 sequence: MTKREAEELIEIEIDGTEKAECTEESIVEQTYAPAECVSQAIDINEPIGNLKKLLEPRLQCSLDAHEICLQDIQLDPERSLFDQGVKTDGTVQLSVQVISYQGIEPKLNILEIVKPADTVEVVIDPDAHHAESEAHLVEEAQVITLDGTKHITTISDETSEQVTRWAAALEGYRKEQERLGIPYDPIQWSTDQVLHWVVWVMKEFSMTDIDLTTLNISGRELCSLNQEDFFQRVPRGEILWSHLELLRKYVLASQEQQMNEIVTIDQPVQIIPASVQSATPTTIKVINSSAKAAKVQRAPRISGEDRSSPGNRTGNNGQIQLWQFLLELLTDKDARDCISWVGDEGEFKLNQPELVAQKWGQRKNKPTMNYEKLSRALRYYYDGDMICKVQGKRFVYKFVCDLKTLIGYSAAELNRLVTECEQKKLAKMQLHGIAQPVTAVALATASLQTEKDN
In short: as §1

ERG = target: T4, ERG (Homo sapiens, UniProt P11308 1-479); conditions: protein: recombinant; tags: N-terminal GST; dsDNA, one strand shown
T4 sequence: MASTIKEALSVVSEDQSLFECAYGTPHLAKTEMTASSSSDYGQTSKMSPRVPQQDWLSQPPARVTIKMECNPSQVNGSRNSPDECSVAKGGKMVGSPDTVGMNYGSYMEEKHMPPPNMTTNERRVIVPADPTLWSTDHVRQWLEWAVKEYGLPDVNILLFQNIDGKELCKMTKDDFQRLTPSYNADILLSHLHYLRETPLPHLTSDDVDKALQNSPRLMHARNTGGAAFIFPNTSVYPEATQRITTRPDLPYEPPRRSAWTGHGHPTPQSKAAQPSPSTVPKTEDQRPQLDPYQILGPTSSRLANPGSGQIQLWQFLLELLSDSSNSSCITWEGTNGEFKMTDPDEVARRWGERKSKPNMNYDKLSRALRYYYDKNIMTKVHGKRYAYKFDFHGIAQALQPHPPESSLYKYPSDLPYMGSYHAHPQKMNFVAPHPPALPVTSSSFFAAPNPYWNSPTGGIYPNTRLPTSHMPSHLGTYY
In short: as §1

ELF1 = ELF1 (Homo sapiens, UniProt P32519 1-619); conditions: protein: recombinant; tags: N-terminal GST; dsDNA, one strand shown
In short: as §1

EHF = target: T5, EHF (Homo sapiens, UniProt Q9NZC4 1-300); conditions: protein: recombinant; tags: N-terminal GST; dsDNA, one strand shown
T5 sequence: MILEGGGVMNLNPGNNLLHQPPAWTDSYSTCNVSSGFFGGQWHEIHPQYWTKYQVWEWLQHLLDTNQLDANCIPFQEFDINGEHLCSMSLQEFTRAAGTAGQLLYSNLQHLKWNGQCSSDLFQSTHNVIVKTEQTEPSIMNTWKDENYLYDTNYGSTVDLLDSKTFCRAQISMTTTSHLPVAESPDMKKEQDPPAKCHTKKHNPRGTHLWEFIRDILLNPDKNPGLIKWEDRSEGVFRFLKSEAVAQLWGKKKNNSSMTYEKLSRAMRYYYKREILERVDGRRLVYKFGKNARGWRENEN
In short: as §1

SPI1 = SPI1 (Homo sapiens, UniProt P17947 1-270); conditions: protein: recombinant; tags: N-terminal GST; dsDNA, one strand shown
In short: as §1

SPIB = SPIB (Homo sapiens, UniProt Q01892 1-262); conditions: protein: recombinant; tags: N-terminal GST; dsDNA, one strand shown
In short: as §1

ELK3 = target: T6, ELK3 (Homo sapiens, UniProt P41970 1-407); conditions: protein: recombinant; tags: N-terminal GST; dsDNA, one strand shown
T6 sequence: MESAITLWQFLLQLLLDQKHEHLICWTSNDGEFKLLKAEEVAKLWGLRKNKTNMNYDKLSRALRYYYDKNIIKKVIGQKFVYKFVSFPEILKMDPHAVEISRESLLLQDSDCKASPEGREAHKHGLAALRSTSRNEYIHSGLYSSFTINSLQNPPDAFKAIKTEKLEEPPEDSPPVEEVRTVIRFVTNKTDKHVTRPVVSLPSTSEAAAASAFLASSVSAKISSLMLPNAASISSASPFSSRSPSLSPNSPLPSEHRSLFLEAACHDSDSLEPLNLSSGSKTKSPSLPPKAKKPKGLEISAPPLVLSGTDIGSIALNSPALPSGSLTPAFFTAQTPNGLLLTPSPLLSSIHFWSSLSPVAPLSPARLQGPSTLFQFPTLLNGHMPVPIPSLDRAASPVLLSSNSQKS
In short: as §1

FEV = target: T7, FEV (Homo sapiens, UniProt Q99581 1-238); conditions: protein: recombinant; tags: N-terminal GST; dsDNA, one strand shown
T7 sequence: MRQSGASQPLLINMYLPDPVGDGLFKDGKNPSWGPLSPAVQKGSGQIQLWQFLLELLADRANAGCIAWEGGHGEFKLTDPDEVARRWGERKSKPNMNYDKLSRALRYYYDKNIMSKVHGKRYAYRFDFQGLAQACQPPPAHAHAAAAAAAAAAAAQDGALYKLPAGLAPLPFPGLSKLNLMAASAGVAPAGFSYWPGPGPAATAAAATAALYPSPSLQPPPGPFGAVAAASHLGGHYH
In short: as §1

ETV5 = ETV5 (Homo sapiens, UniProt P41161 1-510); conditions: protein: recombinant; tags: N-terminal GST; dsDNA, one strand shown
In short: as §1

HSF1 = HSF1 (Homo sapiens, UniProt Q00613 1-529); conditions: protein: recombinant; tags: N-terminal GST; chain copies: 3; dsDNA, one strand shown
In short: as §1

SPIC = target: T8, SPIC (Homo sapiens, UniProt Q8N5J4 1-248); conditions: protein: recombinant; tags: N-terminal GST; dsDNA, one strand shown
T8 sequence: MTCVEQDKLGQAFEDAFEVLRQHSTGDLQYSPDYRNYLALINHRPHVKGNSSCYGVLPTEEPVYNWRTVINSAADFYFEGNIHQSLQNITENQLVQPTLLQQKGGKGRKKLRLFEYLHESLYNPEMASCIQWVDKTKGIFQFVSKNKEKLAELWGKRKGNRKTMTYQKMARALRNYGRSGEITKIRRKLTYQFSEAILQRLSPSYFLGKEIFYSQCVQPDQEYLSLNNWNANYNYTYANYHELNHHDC
In short: as §1

ELF4 = ELF4 (Homo sapiens, UniProt Q99607 1-663); conditions: protein: recombinant; tags: N-terminal GST; dsDNA, one strand shown
In short: as §1

ELK4 = target: T9, ELK4 (Homo sapiens, UniProt P28324-2 1-405); conditions: protein: recombinant; tags: N-terminal GST; dsDNA, one strand shown
T9 sequence: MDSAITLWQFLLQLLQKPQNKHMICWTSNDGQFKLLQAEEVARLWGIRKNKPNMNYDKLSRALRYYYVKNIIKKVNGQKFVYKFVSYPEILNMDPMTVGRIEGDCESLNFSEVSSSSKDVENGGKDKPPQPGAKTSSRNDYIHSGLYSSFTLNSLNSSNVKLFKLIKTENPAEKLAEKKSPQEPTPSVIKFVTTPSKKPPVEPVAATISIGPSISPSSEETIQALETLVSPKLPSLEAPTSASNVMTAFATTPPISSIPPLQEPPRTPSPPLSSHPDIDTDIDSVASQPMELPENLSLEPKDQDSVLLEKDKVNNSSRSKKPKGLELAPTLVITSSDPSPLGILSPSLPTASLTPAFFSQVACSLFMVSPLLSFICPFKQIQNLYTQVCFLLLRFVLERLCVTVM
In short: as §1

ETV2 = target: T10, ETV2 (Homo sapiens, UniProt O00321 1-342); conditions: protein: recombinant; tags: N-terminal GST; dsDNA, one strand shown
T10 sequence: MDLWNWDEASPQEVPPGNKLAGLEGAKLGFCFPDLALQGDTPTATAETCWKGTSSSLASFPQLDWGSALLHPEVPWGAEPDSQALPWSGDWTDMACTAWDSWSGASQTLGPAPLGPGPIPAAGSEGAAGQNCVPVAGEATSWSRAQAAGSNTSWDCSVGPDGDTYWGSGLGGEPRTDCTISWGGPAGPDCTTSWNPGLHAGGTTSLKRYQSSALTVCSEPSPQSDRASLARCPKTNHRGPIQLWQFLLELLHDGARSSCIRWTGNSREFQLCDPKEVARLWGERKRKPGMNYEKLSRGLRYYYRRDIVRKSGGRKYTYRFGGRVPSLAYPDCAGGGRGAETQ
In short: as §1

ELF3 = target: T11, ELF3 (Homo sapiens, UniProt P78545 1-371); conditions: protein: recombinant; tags: N-terminal GST; dsDNA, one strand shown
T11 sequence: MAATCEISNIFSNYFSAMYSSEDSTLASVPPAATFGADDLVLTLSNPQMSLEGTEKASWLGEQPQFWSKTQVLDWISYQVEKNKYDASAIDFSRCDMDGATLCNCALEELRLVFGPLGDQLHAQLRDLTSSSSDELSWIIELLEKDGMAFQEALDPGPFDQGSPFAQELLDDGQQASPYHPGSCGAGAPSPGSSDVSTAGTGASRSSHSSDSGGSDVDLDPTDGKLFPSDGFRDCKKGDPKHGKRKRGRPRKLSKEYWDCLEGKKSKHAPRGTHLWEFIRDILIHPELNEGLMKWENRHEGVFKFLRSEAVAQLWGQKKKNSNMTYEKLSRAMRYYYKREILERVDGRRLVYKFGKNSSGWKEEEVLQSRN
In short: as §1

CRX = CRX (Homo sapiens, UniProt O43186 1-299); conditions: protein: recombinant; tags: N-terminal GST; dsDNA, one strand shown
In short: as §1

ETV1 = ETV1 (Homo sapiens, UniProt P50549 1-477); conditions: protein: recombinant; tags: N-terminal GST; dsDNA, one strand shown
In short: as §1

Chain of HSF1 (Q00613 whole entry): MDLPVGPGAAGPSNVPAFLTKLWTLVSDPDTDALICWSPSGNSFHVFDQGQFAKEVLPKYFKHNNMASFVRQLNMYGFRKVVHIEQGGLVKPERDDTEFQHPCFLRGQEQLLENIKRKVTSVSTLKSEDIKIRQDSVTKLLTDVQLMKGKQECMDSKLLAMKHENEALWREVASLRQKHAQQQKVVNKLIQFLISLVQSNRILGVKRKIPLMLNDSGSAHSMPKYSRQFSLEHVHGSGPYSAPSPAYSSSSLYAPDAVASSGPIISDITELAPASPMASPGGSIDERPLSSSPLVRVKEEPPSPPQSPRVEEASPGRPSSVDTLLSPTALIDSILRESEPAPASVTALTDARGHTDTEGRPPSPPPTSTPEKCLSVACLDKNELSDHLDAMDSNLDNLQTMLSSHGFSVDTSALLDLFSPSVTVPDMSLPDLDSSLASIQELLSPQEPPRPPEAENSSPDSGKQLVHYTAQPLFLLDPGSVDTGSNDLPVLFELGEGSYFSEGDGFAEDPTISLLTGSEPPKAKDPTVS
Chain of ETV1 (P50549 whole entry): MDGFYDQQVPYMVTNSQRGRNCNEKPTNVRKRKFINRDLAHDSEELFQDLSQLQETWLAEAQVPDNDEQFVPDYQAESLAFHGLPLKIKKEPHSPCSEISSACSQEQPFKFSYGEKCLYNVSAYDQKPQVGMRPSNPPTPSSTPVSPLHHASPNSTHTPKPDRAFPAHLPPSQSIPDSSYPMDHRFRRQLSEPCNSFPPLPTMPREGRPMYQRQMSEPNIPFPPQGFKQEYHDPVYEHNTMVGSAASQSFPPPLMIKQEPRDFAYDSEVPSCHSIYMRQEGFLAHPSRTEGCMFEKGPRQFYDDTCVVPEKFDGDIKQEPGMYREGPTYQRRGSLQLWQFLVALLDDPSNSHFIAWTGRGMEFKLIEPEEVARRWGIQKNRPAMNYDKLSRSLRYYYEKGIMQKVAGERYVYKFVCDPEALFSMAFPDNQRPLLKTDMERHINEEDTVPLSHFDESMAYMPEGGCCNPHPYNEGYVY
Chain of ELF4 (Q99607 whole entry): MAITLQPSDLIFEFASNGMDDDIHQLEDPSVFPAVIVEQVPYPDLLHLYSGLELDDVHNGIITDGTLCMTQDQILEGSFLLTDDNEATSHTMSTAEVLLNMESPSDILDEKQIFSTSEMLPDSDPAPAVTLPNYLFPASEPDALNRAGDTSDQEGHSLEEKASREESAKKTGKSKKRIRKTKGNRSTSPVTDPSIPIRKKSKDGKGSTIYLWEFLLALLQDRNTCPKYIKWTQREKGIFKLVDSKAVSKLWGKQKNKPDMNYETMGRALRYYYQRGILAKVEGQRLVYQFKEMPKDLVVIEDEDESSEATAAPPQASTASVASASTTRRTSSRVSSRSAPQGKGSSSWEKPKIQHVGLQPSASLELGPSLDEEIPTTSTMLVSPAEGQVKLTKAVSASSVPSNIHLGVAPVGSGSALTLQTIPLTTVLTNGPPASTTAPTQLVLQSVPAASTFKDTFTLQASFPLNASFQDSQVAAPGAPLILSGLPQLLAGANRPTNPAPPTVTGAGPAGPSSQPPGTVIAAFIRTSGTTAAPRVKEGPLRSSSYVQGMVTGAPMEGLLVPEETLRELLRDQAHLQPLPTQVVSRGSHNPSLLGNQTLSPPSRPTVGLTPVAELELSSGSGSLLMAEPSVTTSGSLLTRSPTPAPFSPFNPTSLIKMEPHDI
Chain of SPIB (Q01892 whole entry): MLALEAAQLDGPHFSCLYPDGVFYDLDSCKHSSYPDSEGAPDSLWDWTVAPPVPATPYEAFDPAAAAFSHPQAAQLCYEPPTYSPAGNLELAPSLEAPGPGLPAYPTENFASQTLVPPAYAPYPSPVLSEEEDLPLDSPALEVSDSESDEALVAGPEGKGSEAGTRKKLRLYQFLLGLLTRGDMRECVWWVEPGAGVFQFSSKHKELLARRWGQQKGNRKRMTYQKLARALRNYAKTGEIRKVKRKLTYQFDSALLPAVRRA
Chain of ELF1 (P32519 whole entry): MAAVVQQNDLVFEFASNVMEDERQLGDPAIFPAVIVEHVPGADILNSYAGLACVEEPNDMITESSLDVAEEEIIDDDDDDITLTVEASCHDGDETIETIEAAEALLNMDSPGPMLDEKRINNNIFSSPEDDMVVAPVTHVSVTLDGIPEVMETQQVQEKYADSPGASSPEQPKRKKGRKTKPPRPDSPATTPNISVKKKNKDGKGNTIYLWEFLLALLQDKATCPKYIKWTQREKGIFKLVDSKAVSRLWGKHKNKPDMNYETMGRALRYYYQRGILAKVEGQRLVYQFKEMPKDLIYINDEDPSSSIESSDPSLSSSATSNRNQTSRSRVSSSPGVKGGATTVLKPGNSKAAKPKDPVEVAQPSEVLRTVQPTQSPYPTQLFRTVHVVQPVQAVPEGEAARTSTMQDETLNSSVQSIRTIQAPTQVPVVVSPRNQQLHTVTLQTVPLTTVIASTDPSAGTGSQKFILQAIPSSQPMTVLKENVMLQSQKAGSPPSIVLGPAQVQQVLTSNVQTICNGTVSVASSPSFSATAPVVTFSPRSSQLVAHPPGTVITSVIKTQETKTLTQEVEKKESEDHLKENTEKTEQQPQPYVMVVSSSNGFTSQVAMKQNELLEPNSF
Chain of ETV5 (P41161 whole entry): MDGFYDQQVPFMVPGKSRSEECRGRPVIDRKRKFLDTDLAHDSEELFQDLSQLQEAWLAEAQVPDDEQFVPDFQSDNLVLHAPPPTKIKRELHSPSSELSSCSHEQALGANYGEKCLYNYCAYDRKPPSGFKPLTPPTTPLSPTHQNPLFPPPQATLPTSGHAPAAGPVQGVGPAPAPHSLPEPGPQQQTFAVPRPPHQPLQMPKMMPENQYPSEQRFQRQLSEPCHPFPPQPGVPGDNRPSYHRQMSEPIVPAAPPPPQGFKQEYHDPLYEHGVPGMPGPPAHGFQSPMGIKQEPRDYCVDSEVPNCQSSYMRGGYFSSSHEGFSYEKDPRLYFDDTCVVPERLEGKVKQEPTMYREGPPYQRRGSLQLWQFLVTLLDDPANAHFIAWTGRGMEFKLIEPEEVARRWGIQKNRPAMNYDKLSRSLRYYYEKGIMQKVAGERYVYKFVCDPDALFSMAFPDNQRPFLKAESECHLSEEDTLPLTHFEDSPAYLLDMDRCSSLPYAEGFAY
Chain of CRX (O43186 whole entry): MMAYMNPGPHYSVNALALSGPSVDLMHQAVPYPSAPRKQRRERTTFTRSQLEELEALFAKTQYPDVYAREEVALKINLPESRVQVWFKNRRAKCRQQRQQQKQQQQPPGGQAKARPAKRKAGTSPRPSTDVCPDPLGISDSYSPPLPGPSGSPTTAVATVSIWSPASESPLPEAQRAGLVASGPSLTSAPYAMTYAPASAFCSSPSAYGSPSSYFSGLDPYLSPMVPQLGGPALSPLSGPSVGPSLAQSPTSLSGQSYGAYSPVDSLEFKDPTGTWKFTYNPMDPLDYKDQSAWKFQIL

AAATTG
binding signal (FLI1): 1.2 fold enrichment (6-mer frequency, TF over GST control)
binding signal (ELK1): 1.23 fold enrichment (6-mer frequency, TF over GST control)
binding signal (GABPA): 1.26 fold enrichment (6-mer frequency, TF over GST control)
binding signal (ERG): 1.23 fold enrichment (6-mer frequency, TF over GST control)
binding signal (ELF1): 1.22 fold enrichment (6-mer frequency, TF over GST control)
binding signal (EHF): 1.28 fold enrichment (6-mer frequency, TF over GST control)
binding signal (SPI1): 1.26 fold enrichment (6-mer frequency, TF over GST control)
binding signal (SPIB): 1.25 fold enrichment (6-mer frequency, TF over GST control)
binding signal (ELK3): 1.22 fold enrichment (6-mer frequency, TF over GST control)
binding signal (FEV): 1.22 fold enrichment (6-mer frequency, TF over GST control)
binding signal (ETV5): 1.26 fold enrichment (6-mer frequency, TF over GST control)
binding signal (HSF1): 1.16 fold enrichment (6-mer frequency, TF over GST control)
binding signal (SPIC): 1.16 fold enrichment (6-mer frequency, TF over GST control)
binding signal (ELF4): 1.27 fold enrichment (6-mer frequency, TF over GST control)
binding signal (ELK4): 1.2 fold enrichment (6-mer frequency, TF over GST control)
binding signal (ETV2): 1.21 fold enrichment (6-mer frequency, TF over GST control)
binding signal (ELF3): 1.33 fold enrichment (6-mer frequency, TF over GST control)
binding signal (CRX): 1.05 fold enrichment (6-mer frequency, TF over GST control)
binding signal (ETV1): 1.21 fold enrichment (6-mer frequency, TF over GST control)
